Compounds with a hit are over-represented: about 19% of the library has one in this group of screens.
IL1B secr inh: inhibitors of inflammasome signaling (IL-1 beta secretion). THP-1 LPS/ATP IL-1B secretion, AlphaLISA, 16 h; hits give low values. activity change, % at 57.5 µM. 360,000 tested, 4.7% active. AID 743279; in the data active means activity change below about -50%; inconclusive means mostly about -30% to -49%
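Secreted IL-1B measured by AlphaLISA bead assay after 16 h compound exposure of THP-1 cells; compounds (final up to 57.5 uM) added 1 h before LPS (250 ng/mL) and ATP (1.25 mM) stimulation; lower signal means less secretion.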
ELG1 DNA repair: inhibitors of ELG1-dependent DNA repair in HEK293T cells | HEK293T ELG1-luciferase reporter, luminescence, 16 h; DNA damage induced by 5-fluorouridine | Potency, µM (series often up to 46.1 µM), inactives show top-dose activity change, negative = inhibition, hits mostly inhibitors | 330,000 tested, 2.3% active; further: potency means the concentration at half of the fitted maximal effect; nearly all actives have a fitted effect of over 55% in size
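Step one: seed 2,000 cells per well. Step two: pin-transfer compound or DMSO alongside 5-fluorouridine. Step three: incubate 16 hr, 37 °C, 5% CO2. Step four: add ONE-Glo, wait 30 min, read luminescence.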
TDP1 cell noCPT: qHTS for Inhibitors of human tyrosyl-DNA phosphodiesterase 1 (TDP1): qHTS in cells in absence of CPT; DT40 Tdp1-/- hTDP1 cells, no CPT, ATP luminescence, 48 h; Potency, µM (doses to about 46.2 µM), without a hit: at the highest dose activity change, negative = growth inhibition, usual class: inhibitors; 420,000 tested, 15% active; AID 686978, 2013; further: potency means the concentration at half of the fitted maximal effect; nearly all actives have a fitted effect of over 55% in size
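Growth of hTDP1-complemented DT40 Tdp1-knockout cells is measured by ATP luminescence after at least 48 hr compound exposure at 37 °C, with DMSO substituting for the 20 nM CPT used in the parallel screen.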
HT1080-NT tox: kills 2HG-producing HT-1080-NT fibrosarcoma cells; HT-1080-NT fibrosarcoma viability, CellTiter-Glo ATP luminescence, 48 h; Potency, µM (titrated, usually from 46.1 µM), inactives show at the top dose activity, negative = less viability, usual class: cytotoxic; 360,000 tested, 1.6% active;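 further: NT is the 2HG producing partner of a matched IDH1 knockdown line; potency means the concentration at half of the fitted maximal effect; 0% = DMSO-treated cells and -100% = media-only wells without cells; nearly all actives have a fitted effect of over 55% in size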
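HT-1080-NT; 750 cells/well; 5% FBS RPMI; 48 h compound, 37 degrees C; CellTiter-Glo luminescence; curve fitting and curve-class assignment.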
TDP1 cell CPT: DT40-hTDP1 cell growth loss with CPT. chicken DT40 Tdp1-/-;hTDP1 cells + 20 nM CPT, ATP luminescence, 48 h. Potency, µM (top dose mostly 46.2 µM), inactives show at the top dose activity change, negative = growth inhibition, usual class: inhibitors. 420,000 tested, 12% active. AID 686979; further: potency means the concentration at half of the fitted maximal effect; nearly all actives have a fitted effect of over 55% in size
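Chicken DT40 Tdp1-/- cells stably complemented with human TDP1 were seeded at 400 cells/well in medium containing 20 nM camptothecin, exposed to pin-transferred compounds, and grown at 37 °C for at least 48 hr. Viability was read as ATP luminescence.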
HT1080 IDH1KD tx: kills HT-1080 cells with IDH1 knockdown | HT-1080 IDH1 knockdown viability, ATP luminescence, 48 h | Potency, µM (titrated, usually from 46.1 µM), for the others: top-dose activity, negative = toxicity, usual class: cytotoxic | 360,000 tested, 2% active | AID 686971;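 further: potency means the concentration at half of the fitted maximal effect; 0% = DMSO wells and -100% = cell-free medium wells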
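Cytotoxicity counter-line: IDH1KD HT-1080, 48 h, CellTiter-Glo. Curves classed by r2, magnitude and activity.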
* marks the source's active call; other numbers are inactive results. Unless noted, the call rests on the fitted dose curve; in most records, active means well fitted curve in the direction sought with a large enough effect; inconclusive means small, poorly fitted or top-dose-only effect, or another doubt; inactive means no such curve, though single readings can be large; an effect the other way counts as inactive or inconclusive. Unless noted, on the % scale 0 is the no-effect control and ±100 the full control effect.

What do the screens show for `COC(=O)c1ccc(CNC(=O)COC(=O)c2ccccc2-c2ccccc2)cc1`?
IL1B secr inh: -24; ELG1 DNA repair: inconclusive; TDP1 cell noCPT: inconclusive; HT1080-NT tox: 7%; TDP1 cell CPT: inconclusive; HT1080 IDH1KD tx: -1%

Results for CCN(CCNCC(O)COc1ccccc1C(C)C)c1cccc(C)c1 (stereo unspecified) ?
IL1B secr inh: -104*; ELG1 DNA repair: 3%; TDP1 cell noCPT: 18µM*; HT1080-NT tox: 21µM*; TDP1 cell CPT: inconclusive; HT1080 IDH1KD tx: 18µM*

What do the screens show for `CCOC(=O)C1=C[C@@H](c2ccccc2)N(S(=O)(=O)c2ccc(C)cc2)[C@H]1c1ccc(OC)cc1`?
IL1B secr inh: 7; TDP1 cell noCPT: inconclusive; HT1080-NT tox: 6%; TDP1 cell CPT: 16µM*; HT1080 IDH1KD tx: 5%

How did Oc1ccc(-c2ccccc2)cc1CN1CCCCCC1 do in these assays?
IL1B secr inh: -26; ELG1 DNA repair: 1%; TDP1 cell noCPT: 18µM*; HT1080-NT tox: inconclusive; TDP1 cell CPT: inconclusive; HT1080 IDH1KD tx: -15%

Results for COc1ccc(NC(=O)Cn2c(C)cc3ccccc3c2=O)c(OC)c1 ?
TDP1 cell noCPT: -7%; TDP1 cell CPT: 6%

What do the screens show for `Cc1ccc(S(=O)(=O)N2CCCN(c3nc4cc(C)ccc4cc3C#N)CC2)cc1`?
IL1B secr inh: 31; ELG1 DNA repair: inconclusive; TDP1 cell noCPT: inconclusive; HT1080-NT tox: 16%; TDP1 cell CPT: inconclusive; HT1080 IDH1KD tx: -3%

Results for O=C(c1ccco1)N1CCN(/C=C2\Nc3ccccc3C(=O)N2c2ccc(F)cc2)CC1 ?
TDP1 cell noCPT: -28%; HT1080-NT tox: 16%; TDP1 cell CPT: -3%; HT1080 IDH1KD tx: 9%

What do the screens show for `C=CCN1C(=O)/C(=C2/Sc3ccc(OC)cc3N2C)SC1=NCc1ccccc1`?
IL1B secr inh: 1; ELG1 DNA repair: 10%; TDP1 cell noCPT: inconclusive; HT1080-NT tox: 10%; TDP1 cell CPT: inconclusive; HT1080 IDH1KD tx: 3%

How did CCN=c1scc(-c2ccc(F)cc2)n1/N=C/c1ccccn1 do in these assays?
IL1B secr inh: -51*; ELG1 DNA repair: inconclusive; TDP1 cell noCPT: 16µM*; HT1080-NT tox: -2%; TDP1 cell CPT: inconclusive; HT1080 IDH1KD tx: inconclusive

Results for CCCNC(=O)CCn1c(=S)oc2ccccc21 ?
IL1B secr inh: -12; ELG1 DNA repair: -6%; TDP1 cell noCPT: inconclusive; HT1080-NT tox: 4%; TDP1 cell CPT: 9.2µM*; HT1080 IDH1KD tx: 13%

What do the screens show for `COC(=O)c1ccc2nc(-c3ccc(C#N)cc3)c(Cc3cccc(Cl)c3)n2c1`?
IL1B secr inh: 0; TDP1 cell noCPT: 21µM*; HT1080-NT tox: -4%; TDP1 cell CPT: 21µM*; HT1080 IDH1KD tx: -11%

Results for CCN(CC)C(=O)c1ccc(-c2nnc(Nc3ccc(O)cc3)c3ccccc23)cc1 ?
IL1B secr inh: -11; ELG1 DNA repair: inconclusive; TDP1 cell noCPT: inconclusive; HT1080-NT tox: 11%; TDP1 cell CPT: -109%; HT1080 IDH1KD tx: 10%

How did CCc1c(C(=O)NC(C)C2CCCO2)csc1C (stereo unspecified) do in these assays?
IL1B secr inh: 0; ELG1 DNA repair: inconclusive; TDP1 cell noCPT: -3%; HT1080-NT tox: 28%; TDP1 cell CPT: -5%; HT1080 IDH1KD tx: 4%

What do the screens show for `CCc1cccc(NC(=O)C2CCCN2S(=O)(=O)c2ccc3c(c2)n(C)c(=O)c(=O)n3C)c1` (stereo unspecified)?
IL1B secr inh: 6; ELG1 DNA repair: 0%; TDP1 cell noCPT: -1%; HT1080-NT tox: -3%; TDP1 cell CPT: 4%; HT1080 IDH1KD tx: 2%

What do the screens show for `CC(=O)NN1C(=O)/C(=C/c2ccc(Br)o2)SC1=S`?
IL1B secr inh: -8; ELG1 DNA repair: -30%; TDP1 cell noCPT: inconclusive; HT1080-NT tox: 3%; TDP1 cell CPT: inconclusive; HT1080 IDH1KD tx: 0%

What do the screens show for `Cc1ccc(S(=O)(=O)N(CC(=O)Nc2ccc(F)cc2F)Cc2ccc(F)cc2)cc1`?
TDP1 cell noCPT: 21µM*; TDP1 cell CPT: 18µM*

What do the screens show for `NC1=NC(c2cn(-c3ccccc3)nc2-c2cccs2)n2c(nc3ccccc32)N1` (stereo unspecified)?
IL1B secr inh: -8; ELG1 DNA repair: 15%; TDP1 cell noCPT: -1%; HT1080-NT tox: 18µM*; TDP1 cell CPT: inconclusive; HT1080 IDH1KD tx: inconclusive

How did CC1CCN(c2c(NCC3CCC(C(=O)NCCCc4ccccc4)CC3)c(=O)c2=O)CC1 (stereo unspecified) do in these assays?
IL1B secr inh: -14; ELG1 DNA repair: 10µM*; TDP1 cell noCPT: -28%; HT1080-NT tox: 4%; TDP1 cell CPT: -20%; HT1080 IDH1KD tx: -6%

Results for CCCN(C)C[C@@H]1OCc2cnnn2CCCC(=O)N([C@H](C)CO)C[C@H]1C ?
IL1B secr inh: -3; TDP1 cell noCPT: -6%; HT1080-NT tox: -5%; TDP1 cell CPT: -8%; HT1080 IDH1KD tx: -1%

Results for Oc1ccc(C2Nc3cccc4cccc(c34)N2)c(O)c1 ?
IL1B secr inh: -4; ELG1 DNA repair: 3%; TDP1 cell noCPT: 26µM*; HT1080-NT tox: -23%; TDP1 cell CPT: 4.1µM*; HT1080 IDH1KD tx: inconclusive

What do the screens show for `CCNC(=O)C1CCCN(C(=O)c2ccccc2OC(F)(F)F)CC1` (stereo unspecified)?
IL1B secr inh: 17; TDP1 cell noCPT: 0%; HT1080-NT tox: 17%; TDP1 cell CPT: -4%; HT1080 IDH1KD tx: 20%

Results for CC(NN)c1ccccc1 (stereo unspecified) ?
TDP1 cell noCPT: -11%; TDP1 cell CPT: -7%

Results for COc1ccc(N2CCN(c3oc(COc4ccc(Cl)cc4Cl)nc3C#N)CC2)cc1 ?
IL1B secr inh: -8; ELG1 DNA repair: 2%; TDP1 cell noCPT: 9.2µM*; HT1080-NT tox: 0%; TDP1 cell CPT: inconclusive; HT1080 IDH1KD tx: -10%
